# Measured values as given in the supplement of paper PMC6555819.
# How the values were obtained:
# Test in all cases: PBM binding z-score (relative to random genomic background probes); higher = stronger binding; sequences stand for … in GC…GCGATTGACAGCGTAGAATGAAGG
# [1] = test system: FXR:RXRa (NR concentration 270 nM, RXRa partner concentration 90 nM)
# Outline: (§1)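 On custom Agilent 4×180K arrays, double-stranded probes with 34-nt variable regions carried direct-repeat seeds, single-nucleotide variants, half-site ablations or random human genomic background. Ligand-free nuclear receptor dimers were applied for 1 h, and binding was read with antibodies against each partner (one per run). Binding z-scores come from regression-normalized fluorescence, with the random background probes as reference.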
# [2] = test system: LXRa:RXRa (NR concentration 270 nM, RXRa partner concentration 90 nM)
# Outline: as §1
# [3] = test system: LXRa homodimer (NR concentration 270 nM)
# Outline: as §1
# [4] = test system: LXRb:RXRa (NR concentration 270 nM, RXRa partner concentration 90 nM)
# Outline: as §1
# [5] = test system: LXRb homodimer (NR concentration 270 nM)
# Outline: as §1
# [6] = test system: PPARa:RXRa (NR concentration 270 nM, RXRa partner concentration 90 nM)
# Outline: as §1
# [7] = test system: PPARg:RXRa (NR concentration 180 nM, RXRa partner concentration 90 nM)
# Outline: as §1
# [8] = test system: PPARg:RXRa 270nM:90nM, anti-RXR (NR concentration 270 nM, RXRa partner concentration 90 nM)
# Outline: as §1
# [9] = test system: PPARg:RXRa 30nM:10nM, anti-RXR (NR concentration 30 nM, RXRa partner concentration 10 nM)
# Outline: as §1
# [10] = test system: PPARg:RXRa 90nM:30nM, anti-RXR (NR concentration 90 nM, RXRa partner concentration 30 nM)
# Outline: as §1
# [11] = test system: PPARg:RXRa DBDmut IVT, anti-RXR (DBD mutation: RXRa K156A/R161A, NR concentration 270 nM, RXRa partner concentration 90 nM)
# Outline: as §1
# [12] = test system: PPARg:RXRa IVT, anti-PPARg (NR concentration 270 nM, RXRa partner concentration 90 nM)
# Outline: as §1
# [13] = test system: PPARg DBDmut:RXRa IVT, anti-PPARg (DBD mutation: PPARg1 K132A/R137A, NR concentration 270 nM, RXRa partner concentration 90 nM)
# Outline: as §1
# [14] = test system: PPARg DBDmut IVT, anti-PPARg (DBD mutation: PPARg1 K132A/R137A, NR concentration 270 nM)
# Outline: as §1
# [15] = test system: PPARg homodimer (NR concentration 180 nM)
# Outline: as §1
# [16] = test system: PXR:RXRa (NR concentration 270 nM, RXRa partner concentration 90 nM)
# Outline: as §1
# [17] = test system: PXR homodimer (NR concentration 270 nM)
# Outline: as §1
# [18] = test system: RARa:RXR (NR concentration 270 nM, RXRa partner concentration 90 nM)
# Outline: as §1
# [19] = test system: RARa homodimer (NR concentration 270 nM)
# Outline: as §1
# [20] = test system: RARb:RXRa (NR concentration 270 nM, RXRa partner concentration 90 nM)
# Outline: as §1
Sequence,PBM binding z-score [1],PBM binding z-score [2],PBM binding z-score [3],PBM binding z-score [4],PBM binding z-score [5],PBM binding z-score [6],PBM binding z-score [7],PBM binding z-score [8],PBM binding z-score [9],PBM binding z-score [10],PBM binding z-score [11],PBM binding z-score [12],PBM binding z-score [13],PBM binding z-score [14],PBM binding z-score [15],PBM binding z-score [16],PBM binding z-score [17],PBM binding z-score [18],PBM binding z-score [19],PBM binding z-score [20]
GGAACGAGGGCATCCGAGTTGATAGCATGGCGAT,1.24,0.897,-0.543,-0.129,-0.874,1.53,1.15,0.688,-0.271,-0.0258,2.9,2.23,-0.317,-0.705,-0.0747,3.67,0.048,0.949,-0.37,1.78
ACTAGCAGGCCAATTTTGGGTCACTCAAACAAAG,0.105,0.0624,0.139,0.747,-0.68,1.8,0.396,0.508,-0.304,-0.0238,1.13,1.84,0.126,-0.427,0.323,0.759,-0.305,1.38,-0.793,1.45
TCATATAGGTAAAAGGTGAGAGTCGGTGTGGTAA,1.07,1.56,-0.0844,1.55,0.0234,4.75,8.85,8.5,7.77,10,5.3,4.91,2.38,1.33,1.91,1.43,0.171,2.43,1.17,1.77
GCTCGGAGGACAATGTCAGAGCTTTGTCCGTAGA,-0.623,-0.613,-0.612,-0.519,-0.999,-0.586,-0.765,-0.898,-1.25,-1.01,-0.596,-0.513,-1.4,-0.198,-1.02,-0.494,-0.648,-0.772,-1.31,0.788
ACTACTAGTTGAGACGAGGGCAACCGATAGGTTG,0.166,-0.245,-0.365,-0.0617,-0.193,0.173,0.721,0.0309,-0.149,-0.0878,0.0475,0.419,0.298,0.0425,0.265,1.22,0.4,0.775,0.103,0.93
TCTTGTAGATCAAGAGAGGTTAAGAAAGTGCGCT,0.516,3.28,0.0219,1.46,-0.672,1.44,-0.217,1.2,2.19,1.72,0.899,0.319,-0.033,-0.382,-0.0736,2.95,0.139,1.6,-0.753,0.635
